Paper PMC5540273 (PLoS ONE, 2017)

How the values were obtained:
Details in all cases: concentration: 1 μM,replicates: in singlicate; n = 1
[1] = tested on: PIP5K1A
[2] = tested on: PIP5K1C
[3] = tested on: PIP5K2B
[4] = tested on: T1, PIP5K2C
T1 construct: gene PIP4K2C

[5] = tested on: T2, PKAC-alpha
T2 construct: gene PRKACA

[6] = tested on: T3, PKAC-beta
T3 construct: gene PRKACB

[7] = tested on: PKMYT1
[8] = tested on: PKN1
[9] = tested on: PKN2
[10] = tested on: PLK1
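Note: KINOMEscan kinase panel screen.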

Row | Structure (SMILES) | %Inh [1] | %Inh [2] | %Inh [3] | %Inh [4] | %Inh [5] | %Inh [6] | %Inh [7] | %Inh [8] | %Inh [9] | %Inh [10]
1 | CN1CCN(CCCNc2nccc(-c3c(-c4ccc(F)cc4)nn4cc(C(N)=O)ccc34)n2)CC1 [GW622475] | 0% | 50% | 12% | 29% | 6% | 1% | 9% | 13% | 0% | 0%
2 | O=C(Nc1n[nH]c2cc(-c3ccco3)ccc12)C1CC1 [SB-737447] | 45% | 12% | 27% | 0% | 0% | 0% | 0% | 0% | 12% | 0%
3 | CN(c1ccc2c(c1)nc(NCc1ccc(F)cc1)n2C)c1ccnc(Nc2ccc(CS(C)(=O)=O)cc2)n1.Cl [GW813244] | 12% | 0% | 26% | 52% | 24% | 14% | 4% | 18% | 4% | 0%
4 | c1ccc(Oc2ccc(Nc3ccnc4ccc(-c5ccccn5)cc34)cc2)cc1 [GW407034] | 6% | 23% | 25% | 28% | 0% | 8% | 11% | 28% | 0% | 0%
5 | Cl.Nc1n[nH]c2cc(-c3ccccn3)ccc12 [GSK2189892] | 0% | 25% | 7% | 7% | 0% | 0% | 0% | 10% | 0% | 0%
6 | CCCC(=O)Nc1n[nH]c2ncccc12 [SB-601436] | 24% | 0% | 39% | 0% | 0% | 10% | 0% | 0% | 9% | 0%
7 | CNC(=O)c1ccccc1Nc1nc(Nc2cccc(CS(C)(=O)=O)c2)ncc1C.O=CO [GSK1520489] | 55% | 52% | 84% | 79% | 11% | 28% | 84% | 56% | 2% | 97.9%
8 | CN1CCN(CCNc2nc3cc(Oc4ccc(NC(=O)Nc5cc(C(F)(F)F)ccc5F)cc4)ccc3[nH]2)CC1.Cl.Cl [GW768504] | 20% | 0% | 0% | 0% | 0% | 2% | 0% | 0% | 8% | 0%
9 | COC(=O)c1cccc(NC(=O)NC2CCN(c3ccnc(Nc4cc(OC)c(OC)c(OC)c4)n3)C2)c1 (stereo not drawn) [GSK1379767] | 22% | 64% | 10% | 90.7% | 0% | 0% | 6% | 7% | 0% | 8%
10 | CS(=O)c1ccc(-c2coc3ccc(-c4n[nH]c(=O)o4)cc23)cc1 (stereo not drawn) | 0% | 68% | 20% | 79% | 0% | 23% | 8% | 8% | 12% | 6%
11 | Cc1cccc(-c2nc(Nc3ccncc3)c3sccc3n2)n1 [GW869641] | 4% | 61% | 3% | 45% | 25% | 38% | 3% | 1% | 12% | 33%
12 | Cc1nnc(-c2ccc3occ(-c4ccc(S(C)=O)cc4)c3n2)o1 (stereo not drawn) | 9% | 10% | 0% | 43% | 0% | 0% | 64% | 0% | 0% | 0%
13 | Cn1ccc2ncnc(Oc3ccc(NC(=O)Nc4cc(C(C)(C)C)on4)c(Cl)c3)c21 | 14% | 0% | 38% | 0% | 0% | 0% | 0% | 0% | 0% | 0%
14 | COC(=O)c1cccc(NC(=O)NC2CCN(c3ccnc(NCc4ccc(F)cc4)n3)CC2)c1 [GSK1379860] | 0% | 20% | 19% | 2% | 0% | 0% | 0% | 32% | 0% | 0%
15 | Nc1nccc(-c2ccc3c(N)n[nH]c3c2)n1 [GSK1034945] | 0% | 29% | 48% | 10% | 12% | 0% | 8% | 0% | 9% | 0%
16 | COc1cccc(C2=C(Nc3cccc(Cl)c3)C(=O)NC2=O)c1 [SB-341556] | 0% | 23% | 0% | 28% | 0% | 0% | 0% | 5% | 0% | 0%
17 | CC(=O)Nc1nc2cnc(Nc3cc(NC(=O)c4cccc(CC(C)(C)C#N)c4)ccc3C)nc2s1 | 0% | 4% | 33% | 53% | 13% | 0% | 20% | 21% | 0% | 7%

Row | Structure (SMILES) | %Inh [1] | %Inh [2] | %Inh [3] | %Inh [4] | %Inh [5] | %Inh [6] | %Inh [7] | %Inh [8] | %Inh [9] | %Inh [10]
18 | N#Cc1cccc(C(=O)NC2CCN(c3ccnc(Nc4ccc(F)cc4)n3)C2)c1 (stereo not drawn) [GSK1379708] | 0% | 37% | 0% | 21% | 9% | 0% | 0% | 14% | 0% | 0%
19 | CC(C)S(=O)(=O)N1CCN(Cc2ccc3c(c2)nc(NC(=O)c2ccsc2)n3C[C@H](O)c2ccccc2)CC1 [GW635815] | 0% | 15% | 35% | 24% | 0% | 27% | 8% | 6% | 25% | 0%
20 | Cc1ccc(Nc2ccnc(Nc3ccc4c(c3)CS(=O)(=O)C4)n2)cc1O.Cl [GW579362] | 29% | 39% | 80% | 90% | 7% | 0% | 0% | 11% | 0% | 0%
21 | FC(F)(F)c1cc(Br)cc(Nc2nccc(-c3cnn4ncccc34)n2)c1 [GW810578] | 0% | 3% | 0% | 94.2% | 17% | 0% | 1% | 12% | 27% | 9%
22 | O=c1[nH]cc(-c2ccc(O)cc2)c2sc(-c3ccncc3)cc12 [GSK1033723] | 0% | 65% | 19% | 27% | 0% | 0% | 8% | 0% | 0% | 13%
23 | COc1cccc(CNC(=O)NC2CCN(c3ccnc(Nc4cc(OC)c(OC)c(OC)c4)n3)C2)c1 (stereo not drawn) [GSK1379765] | 52% | 68% | 14% | 90.3% | 0% | 0% | 8% | 36% | 0% | 0%
24 | CS(=O)(=O)c1cccc(CNc2nc(Nc3ccc4c(c3)[C@@H]3C[C@@H]4CNC3=O)ncc2C(F)(F)F)c1 | 52% | 48% | 93.3% | 52% | 0% | 0% | 0% | 56% | 22% | 0%
25 | CN(c1cccc(CNc2nc(Nc3ccc4c(c3)CC(=O)N4)ncc2C(F)(F)F)c1)S(C)(=O)=O | 45% | 45% | 90.9% | 46% | 0% | 0% | 5% | 77% | 19% | 0%
26 | O=C(Nc1ccccc1)c1cccc(Oc2ccc3nccn3n2)c1 | 0% | 23% | 15% | 14% | 5% | 0% | 0% | 26% | 29% | 36%
27 | CCn1c(-c2nonc2N)nc2cncc(CNC3CCNCC3)c21.Cl [SB-747651] | 0% | 25% | 0% | 22% | 85% | 83% | 3% | 39% | 0% | 0%
28 | Cn1ccc2ncnc(Oc3ccc(NC(=O)Nc4cccc(C(F)(F)F)c4)c(Cl)c3)c21 | 0% | 48% | 2% | 0% | 0% | 0% | 0% | 0% | 0% | 0%
29 | O=C(NOCC1CC1)c1cc(Br)c(F)c(F)c1Nc1ccc(I)cc1Cl | 4% | 43% | 4% | 36% | 9% | 0% | 0% | 9% | 0% | 0%
30 | CSc1nccc(-c2c(-c3ccc(F)cc3)ncn2CCCN2CCOCC2)n1.Cl [SB-217146] | 0% | 0% | 0% | 0% | 14% | 19% | 0% | 0% | 0% | 33%
31 | CC(C(=O)NC1CCN(c2ccnc(Nc3ccc(F)cc3)n2)C1)c1ccc(Cl)cc1 (stereo not drawn) [GSK1379713] | 21% | 0% | 1% | 4% | 0% | 6% | 0% | 4% | 0% | 0%
32 | Cc1ccn2nc(-c3ccc(F)cc3)c(-c3ccncc3)c2c1.Cl [GW457859] | 54% | 81% | 15% | 26% | 29% | 13% | 0% | 0% | 0% | 0%
33 | CN(c1ccccc1CNc1nc(Nc2ccc3c(c2)CC(=O)N3)ncc1C(F)(F)F)S(C)(=O)=O | 32% | 0% | 19% | 9% | 77% | 63% | 0% | 85% | 66% | 0%
